PubChem BioAssay AID1347416 (National Center for Advancing Translational Sciences (NCATS), 2020)
Among all 4,100 compounds or so, about 1,600 (39%) were called active. Not shown: some 25% with an inconclusive outcome. The call rests on the fitted dose curve; in most records, active means well fitted inhibition curve with a large enough effect; inconclusive means small, poorly fitted or top-dose-only effect; inactive means no such curve, though single readings can be large or run the other way. The list shows a part of the results. Entries that show only a call come without a potency.

Assay: qHTS Validation assay for Inhibitors of Plasmodium falciparum Dd2 growth in vitro; further: nearly all actives have a fitted effect of over 70% in size
Details: P. falciparum Dd2 in RBCs, SYBR Green growth, 72 h; series mostly up to 28.7 µM
How it was run: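 P. falciparum Dd2-infected red blood cells (2.5% hematocrit, 0.3% parasitemia) grown 72 h at 37 °C under 5% O2 with compounds in a titration, 29 uM to 0.5 nM final. Growth read as SYBR Green-1 fluorescence after ~16 h lysis; artesunate 300 nM as positive control.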
Potency means the concentration at half of the fitted maximal effect.

Compound	Potency
O=C(O)C[C@@H]1CCN(C(=O)C2CCCCC2)C[C@@H]1CCN1CCOCC1	inactive
CCC(=O)N/C(N)=N/c1nc(C)c2cc(C)c(C)cc2n1	9.44 µM (active)
Cc1nc2c(c(N3CCCC(COc4cccc(F)c4)C3)n1)CCNCC2 (stereo not drawn)	8.41 µM (active)
CCOC(=O)c1cccc(NC(=O)N2CC[C@@H](CC(=O)N[C@@H](CO)CC(C)C)[C@@H](CC)C2)c1	inactive
Clc1ccc2c(N3CCCC3)ccnc2c1	3.76 µM (active)
Cc1cccc(Oc2nc(-c3ccncc3)nc3ccccc23)c1	7.5 µM (active)
Cc1c(Cl)cccc1Nc1nn2c(=O)c3ccc(C(=O)N(C)Cc4ccccc4)cc3nc2s1	16.8 µM (active)
CCOC(=O)c1ccc(Nc2nnc(C(C)(C)C)c(=O)[nH]2)cc1	13.3 µM (active)
Cc1ccc(CNC(=O)c2ccc(N3CCC4(CC3)CC(c3cccc(Br)c3)=NO4)c(NC(=O)c3ccco3)c2)cc1	8.41 µM (active)
CCCN1CCc2[nH]cnc2C12CCN(C(=O)c1ccc(CSC)o1)CC2	inactive
CC(C)CN1CCN(C(=O)CCC[C@@H]2[C@H]3CCCN4CCC[C@@H](CN2Cc2cccnc2)[C@@H]34)CC1	inactive
O=C(c1ccc2c(Cl)c3c(nc2c1)CCCC3)N1CCN(c2cccc(C(F)(F)F)c2)CC1	inactive
COc1ccccc1C(=O)N1CCC2(CC1)OC(=O)N(CCOc1ccccc1)C2(C)c1cccnc1 (stereo not drawn)	9.44 µM (active)
Cc1ccc(NC(=O)c2c(C)oc3ccc(O)c(CN4CCCCCC4)c23)cc1	2.11 µM (active)
CCCCC(=O)NC(c1ccc(C(C)C)cc1)c1ccc2cccnc2c1O (stereo not drawn)	7.5 µM (active)
COc1cc(C)ccc1OCCSc1nc2ccc(NC(=O)c3cccs3)cc2s1	13.3 µM (active)
O=C(Nc1ccc2c(N3CCCC3)ncnc2c1)c1ccc(Br)cc1	4.73 µM (active)
CCOC(=O)c1c(S(=O)(=O)N2CCCC(C(=O)N3CCN(c4cc(C)ccc4C)CC3)C2)c(C)n(C)c1C (stereo not drawn)	1.5 µM (active)
O=C(Nc1ccccc1)N[C@H]1[C@H](O)[C@@H](Oc2ccccc2)[C@@H]2OC[C@H]1O2	inactive
CCCS(=O)(=O)c1nc(S(=O)(=O)c2ccc(C)cc2)c(NCCCOC(C)C)s1	2.11 µM (active)

Compound	Potency
Cc1ccc(Cn2nnc(C(=O)Nc3ccc(F)c(F)c3)c2N)cc1	inactive
COc1ccc(NC(=O)CSc2nc(-c3ccc(OC)cc3)[nH]c2-c2ccc(F)cc2)cc1	inactive
COc1cc2nc(NCCc3cccc(C)c3)n3nc(-c4ccccc4)nc3c2cc1OC	0.842 µM (active)
CC1(c2ccccc2)N(Cc2cccnc2)C(=O)OC12CCN(C(=O)Cc1ccc(Cl)cc1)CC2 (stereo not drawn)	13.3 µM (active)
CC(C(=O)NC1CCCC1)N1CCN(S(=O)(=O)c2ccc(C(C)(C)C)cc2)CC1 (stereo not drawn)	8.41 µM (active)
CC[C@@]1(O)CCN(C(=O)c2cccc(-c3cccc(OC)c3)c2)C[C@H]1O	inactive
COc1ccc(N2Cc3c(ncnc3N3CCN(Cc4ccccc4)CC3)N(C)CC2=O)cc1	inactive
COc1ccccc1CNCC(O)(c1ccc(Cl)cc1)c1ccc(Cl)cc1	1.5 µM (active)
O=S(=O)(c1ccc(Cl)cc1)N1CCN(C(=S)NCC2CCCO2)CC1 (stereo not drawn)	1.88 µM (active)
COC(=O)c1ccc2nc(C)cc(Nc3ccc(O)cc3)c2c1	9.44 µM (active)
CC(C)(C)n1[nH]c2c3c(ccc2c1=O)C(=O)c1ccccc1C3=O	4.73 µM (active)
O=C(NC1CCN(c2cc(-c3cccs3)[nH]n2)C1)c1cccs1 (stereo not drawn)	inactive
CC(=O)Nc1cccc(-c2ccnc(-c3nnc(C)n3Cc3ccccc3)c2)c1	inactive
c1cncc(-c2nnc(-c3cccnc3)nn2)c1	inactive
Cc1cnc(C(=O)N[C@@H]2CCC[C@@H]2C(=O)N2CCC(Cc3ccccc3)CC2)cn1	inactive
O=C(N/N=C/c1ccccn1)c1cccs1	inactive
CCCc1noc(-c2cccn3c(CNC(=O)c4ccc(Cl)cc4)nnc23)n1	inactive
O=C(NCc1nc2ccccc2[nH]1)C1=C[C@@H](c2ccccc2)C[C@@H](OCCCCO)O1	inactive
Cc1ccsc1-c1[nH]nc2ncc(-c3ccccc3)nc12	inactive
O=C1Nc2ccccc2C12Nc1ccccc1-c1nc3ccccc3n12 (stereo not drawn)	6.68 µM (active)

Compound	Potency
CN(CCc1ccccn1)c1ccc(-c2nc(COc3ccccc3)no2)cn1	inactive
COc1ccc2[nH]c3c(c2c1)CCNC31CCN(C(=O)C(C)(C)C)CC1	inactive
Cc1cc(C)c(Cn2c(=O)n(CCCCC(=O)NCc3ccccc3Cl)c(=O)c3ccccc32)c(C)c1	inactive
Cc1oc(C(C)C)cc1C(=O)N1CC[C@](C)(O)[C@@H](O)C1	inactive
CCN(CC)CCN1C(=O)c2ccccc2NC1c1ccc(N(C)C)cc1 (stereo not drawn)	4.22 µM (active)
CCCCn1c2ccccc2c2nnc(SCC(=O)Nc3ccc(NC(C)=O)cc3)nc21	inactive
CC(C)(Oc1nn(CCOc2ccccc2)c2ccccc12)C(=O)NCc1cnccn1	inactive
CC1(CNc2ccccc2)COc2ccc(C(=O)NCc3cccs3)cc2N1 (stereo not drawn)	inactive
CCOc1ccc(-c2nonc2NC(=O)COc2c(C)cc(C)cc2C)cc1OCC	inactive
CCO[C@H]1CN(C(=O)CCc2nc3c(C)c(C)ccc3[nH]2)C[C@@H]1O	inactive
O=C1CCN(S(=O)(=O)c2ccccc2)CCCC(C(=O)NCCc2cccnc2)CCN1 (stereo not drawn)	inactive
COc1ccccc1-c1[nH]nc2ncc(-c3c(C)noc3C)nc12	inactive
COCCNc1ncccc1-c1noc([C@@H]2CCCN2Cc2ccccn2)n1	7.69 µM (active)
CC(C)c1ccc(OCC(=O)NC2CCCC2)cc1	inactive
Cc1cccc(Cn2nnc3c(=O)[nH]c(C4CCCN(C(=O)c5ccc(C(C)(C)C)cc5)C4)nc32)c1 (stereo not drawn)	2.66 µM (active)
COc1cccc([S+](=O)([O-])N2CCC3(COc4ccccc4C(=O)N3)C2)c1 (stereo not drawn)	inactive
CCOc1ccc2ncc3c(-c4ccccc4)nn(CC(=O)Nc4cccc(F)c4)c3c2c1	inactive
CCOc1cc(C(=O)Nc2nnc(CC)s2)ccc1OCC(=O)N1CCOCC1	inactive
